Results taken from ChEMBL document CHEMBL4888484, “Replenishing the malaria drug discovery pipeline: Screening and hit evaluation of the MMV Hit Generation Library 1 (HGL1) against asexual blood stage Plasmodium falciparum ,using a nano luciferase reporter read-out” (2022).
Screen size: about 4,800 compounds; about 420 (8.8%) showed an effect of 50% or more. Many of the other results were omitted from the sample, so strong results are more common in it than they were.

Tested on: Plasmodium falciparum
Assay: Confirmatory screen in NF54 nanoGlo assay, in single point, at 2uM, 72h
Format: functional, Erythrocyte
Conditions: timepoint 72 hour

SMILES	% Inhibition [%]
CC(=O)N1CCc2cc(-c3ccc(C(=O)NCCC(C)C)cc3)ccc21	2
CCS(=O)(=O)N1CCN(c2c(C)n(-c3ccccc3)c(=O)n(C)c2=O)CC1	2
COc1ccc(-c2[nH]ncc2C(=O)NCC2CCCCC2)cc1OC	2
CC(C)c1nc(CN(C)[C@@H](C)C(=O)Nc2nccs2)cs1	22
CCOC(=O)N(c1ccccc1)[C@H]1CC(=O)N(c2ccccc2)C1=O	1
O=C(Nc1ccc2c(c1)c1cc(Br)ccc1n2Cc1ccccc1)c1ccccc1	4
N#Cc1ccc(N[C@H]2CCCN(Cc3ccc(F)cc3F)C2=O)cn1	-10
CCOC(=O)c1c[nH]c2c(-c3ccccc3)nsc2c1=O	-5
CC1CCN(c2nccnc2Oc2ccc(C(=O)NCc3ccccc3Cl)cc2)CC1	59
Cc1cnc(C2CCC2)n1CCNS(=O)(=O)c1ccccc1	-4
COc1ccc(CNc2nc(-c3nnc(-c4ccccc4)o3)nc3ccccc23)cc1	55
COCCN(c1ccncc1)S(C)(=O)=O	6
COc1ccccc1C(=O)Nc1ccc(N2CCCN(C)CC2)cc1C(=O)O	-12
Cc1c(C(=O)NC2CC2)cc(-c2ccccc2)n1C	-3
c1ccc(CCNc2nc(-c3ccccn3)cs2)cc1	12
Cc1cc(NC(=O)C(=O)Nc2cnn(CCC(C)C)c2C)n(C)n1	-7
CC1CN(C(=O)COc2ccc3oc4ccccc4c3c2)CC(C)O1 (stereo not drawn)	-3
O=C(CN1CCCCCC1)Nc1ccc(OCc2ccccc2)cc1	0
O=C(N[C@@H](Cn1nccn1)c1ccccc1)c1cc(Br)ccc1Cl	65
COc1ccc2[nH]c(-c3nnc(Cn4c(C)cc5ccccc54)s3)cc2c1	2
O=c1[nH]c2nc(N3CCC(N4CCCCC4)CC3)ncc2c(=O)n1-c1ccc2c(c1)OCO2	-9
CCS(=O)(=O)C1CN(C(=O)c2ccnn2C2CCCC2)C1	-7
Cc1cccc(NC(=O)[C@@H](C#N)C(=O)C2CCC2)c1	0
CN(Cc1ccc(F)cc1Cl)[C@H]1CCc2nnc(C3CCOCC3)n2CC1	-13
COc1ccc(N2CCN(c3nc(-c4ccccc4)cs3)CC2)cc1	-6
COc1ccc(CC(=O)NCc2nnc3n2CCC3)cc1	12
O=S(=O)(Cc1cc(Cl)cc(Cl)c1)NCCCCn1ccnc1	-6

SMILES	% Inhibition [%]
Cc1cc(N)n(-c2nc(-c3ccccc3)cc(=O)[nH]2)n1	1
Cc1cccc(C(=O)Nc2nc3cc4sc(NC(=O)c5cccc(C)c5)nc4cc3s2)c1	7
O[C@H]1CNCC[C@@H]1Nc1cc(-c2ccccc2)nc2ccccc12	46
O=C(c1ccc2c(c1)OCO2)N1CCn2c1nc1ccccc12	65
COc1cccc(CNC(=O)c2sc(Nc3ccc(C)cc3C)nc2C)c1	-13
O=C(CC(O)c1cccc(F)c1)NCCC1CCCCO1 (stereo not drawn)	-1
Cc1cc(N2C[C@H]3CC[C@@H](C2)[C@H]3N(C)C)nc(Nc2cccc(O)c2)n1	44
CCOc1cc(CNCCCn2ccnc2)ccc1OCc1ccccc1	21
Cc1onc(C(=O)N2CCC3(CC2)CC[C@]3(C)O)c1Cn1cccn1	-6
Cc1ccc(/N=C(\N)C(Cl)(Cl)Cl)c(C)c1	-2
CCCC[C@H](CC)C(=O)Nc1cc(C)ccn1	0
COc1cc(C(=O)NC2CCCCC2)cc2occc12	-8
O[C@H]1Cc2ccccc2[C@H]1Nc1nc(-c2ccccn2)nc2c1CCNC2	13
Cc1cc(N(C)CCC2CC2)nc([C@H](C)N(C)CCC2CC2)n1	52
Cn1c(CCNC(=O)CCc2cccnc2)nc2cc(Cl)ccc21	-3
Cc1nc(-c2ccc(C(F)(F)F)cc2)nc(N2CCN(C(=O)c3cc(C(F)(F)F)cc(C(F)(F)F)c3)CC2)c1C(C)C	-2
COc1ccc(C(=O)CN2C=CCC=C2c2nc(-c3ccc(Cl)cc3)cs2)cc1	72
Cc1nn(C)c(C)c1S(=O)(=O)N1CCCN(c2ccc(F)c(F)c2)CC1	3
COc1ccnc(CN2CC[C@](C)(O)[C@H](O)C2)c1	-2
Cc1ccc(NC(=O)c2c(C)nc3sc(C(=O)NCc4ccccc4)c(N)c3c2-c2ccccc2Cl)c(C)c1	77
Cc1ccc(OCCNc2cc([C@H]3C[C@H](N)C3)nc(C3CC3)n2)cc1C	31
CNS(=O)(=O)CC(=O)Nc1cc(Br)c(F)cc1F	-12
CCc1nnc(COC(=O)c2csc(NC)n2)o1	6
Cc1nc(Nc2ccc(F)cc2)nc2c1ncn2-c1ccc(F)cc1	-18
Cn1nnnc1NC/C=C/c1ccccc1	-4
Cc1ccc(CC(=O)N2CCC(NC(=O)OC(C)(C)C)CC2C)o1 (stereo not drawn)	-7
